From PubChem
In the library only some 3.3% were active in any assay of this set; here they are far more common.
NS1 inh: blocks influenza NS1 protein function. Potency, µM (highest dose often 46.1 µM), without a hit: at the highest dose activity, positive = more growth. 270,000 compounds, 0.4% hits. AID 2326; further: potency means the concentration at half of the fitted maximal effect; actives are rising curves; nearly all actives have a fitted effect of over 50% in size
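Read-out: OD600 growth recovery of NS1-expressing budding yeast. Cells grown overnight at 30C in -URA glucose medium, washed, resuspended and diluted 1:100 in 2% galactose assay medium, pH 6.0. Same strain lacking NS1 served as positive control.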
Tb PYK inh: T. brucei pyruvate kinase inhibition; 410,000 compounds, 0.12% hits; Potency, µM (titrated, usually from 76.8 µM), for inactives: at the top dose activity, negative = inhibition, hits mostly inhibitors; TbPYK enzyme, Kinase-Glo Plus ATP luminescence, 45 min; Q57TT1; active means well fitted curve in the direction sought with a large enough effect; inconclusive means small, poorly fitted or top-dose-only effect, or another doubt; inactive means no such curve, though single readings can be large; an effect the other way counts as inactive or inconclusive; further: potency means the concentration at half of the fitted maximal effect; on the % scale 0 is the no-effect control and ±100 the full control effect; nearly all actives have a fitted effect of over 50% in size
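T. brucei PYK with substrate was exposed to pin-transferred compounds across a concentration series, then started with 130 uM ADP (final). After 45 min at room temperature, Kinase-Glo Plus luminescence was read, normalized and curve-fitted.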
Sm TGR inh: S. mansoni TGR enzyme inhibition | Q962Y6 | purified TGR, DTNB reduction, TNB absorbance 405 nm | Potency, µM (highest dose often 114 µM), for the others: at the highest dose activity change, negative = inhibition, hits mostly inhibitors | 360,000 compounds, 3% hits; active means well fitted curve in the direction sought with a large enough effect; inconclusive means small, poorly fitted or top-dose-only effect, or another doubt; inactive means no such curve, though single readings can be large; an effect the other way counts as inactive or inconclusive; further: potency means the concentration at half of the fitted maximal effect; on the % scale 0 is the no-effect control and ±100 the full control effect; nearly all actives have a fitted effect of over 60% in size
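Kinetic colorimetric format: TGR-catalysed, NADPH-driven DTNB reduction monitored via TNB absorbance. Enzyme dispensed at 20 nM; compound exposure 15 min at room temperature before reaction start.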
SARS PLP yeast: inhibitors of SARS-CoV papain-like protease in yeast. S. cerevisiae expressing SARS-CoV PLpro, growth rescue. Potency, µM (doses to about 32.9 µM), without a hit: top-dose activity, positive = growth rescue, most hits filed as activators. 330,000 compounds, 0.19% hits. AID 485353; further: potency means the concentration at half of the fitted maximal effect; 0% is about no effect; nearly all actives have a fitted effect of over 55% in size
LmPK inh: blocks Leishmania mexicana pyruvate kinase activity | purified LmPK, Kinase-Glo ATP luminescence, 1 h | Potency, µM (titrated, usually from 57.5 µM), for inactives: at the highest dose activity change, negative = inhibition, most hits filed as inhibitors | 290,000 compounds, 0.37% hits | AID 1721; active means well fitted curve in the direction sought with a large enough effect; inconclusive means small, poorly fitted or top-dose-only effect, or another doubt; inactive means no such curve, though single readings can be large; an effect the other way counts as inactive or inconclusive; further: potency means the concentration at half of the fitted maximal effect; on the % scale 0 is the no-effect control and ±100 the full control effect
Target sequence (Q27686 whole entry, looked up): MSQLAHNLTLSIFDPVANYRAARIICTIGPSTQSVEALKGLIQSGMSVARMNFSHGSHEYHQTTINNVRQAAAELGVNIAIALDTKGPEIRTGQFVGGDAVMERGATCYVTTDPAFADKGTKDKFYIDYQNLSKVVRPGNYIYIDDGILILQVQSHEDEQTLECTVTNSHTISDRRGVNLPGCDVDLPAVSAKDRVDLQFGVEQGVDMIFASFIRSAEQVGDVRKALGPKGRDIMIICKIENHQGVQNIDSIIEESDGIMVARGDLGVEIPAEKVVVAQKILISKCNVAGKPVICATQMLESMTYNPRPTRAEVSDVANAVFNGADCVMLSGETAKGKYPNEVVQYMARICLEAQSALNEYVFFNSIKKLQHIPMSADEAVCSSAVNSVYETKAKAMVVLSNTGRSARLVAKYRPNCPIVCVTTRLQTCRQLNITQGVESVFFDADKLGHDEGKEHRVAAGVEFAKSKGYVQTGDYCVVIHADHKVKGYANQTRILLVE
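Kinase-Glo luminescence read after 1 h RT reaction of 0.1 nM LmPK with 0.5 mM PEP and 0.1 mM ADP. Activity scaled between uninhibited and enzyme-free controls.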
RE007 growth inh: less growth of the S. pombe RE007 Vpr strain; S. pombe RE007 Vpr strain, BacTiter-Glo ATP luminescence, 24 h; Potency, µM (highest dose often 92.2 µM), for inactives: at the top dose activity change, negative = less growth, actives largely listed as inhibitors; 360,000 compounds, 0.21% hits; AID 651644; active means well fitted falling curve with a large enough effect; inconclusive means small, poorly fitted or top-dose-only effect; inactive means no such curve, though single readings can be large or run the other way; further: potency means the concentration at half of the fitted maximal effect; on the % scale 0 is the no-effect control and ±100 the full control effect; nearly all actives have a fitted effect of over 50% in size
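Fission yeast strain RE007, carrying one chromosomally integrated HIV-1 vpr copy, was seeded at OD 0.01 in PMG+AL medium with 23 nL pinned compound. After 24 h at 30 °C and 99% humidity, viability was read by BacTiter-Glo luminescence.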
Flu NS1 inh: influenza NS1 function inhibition validation | shares compounds with NS1 inh | influenza NS1 function cell assay, 15-point titration | activity change, negative = inhibition, % at 32.9 µM | 1,400 tested, under 10 active | AID 492980; further: 0% is about no effect
Flu PR8 replic: reduces influenza A/PR/8/34 replication in MDCK cells; shares compounds with NS1 inh; MDCK infected influenza A/PR/8/34, virus titer TCID50; stronger effect = lower value; virus titer (log TCID50), log10 TCID50 at 5 µM; 95 compounds, 30% hits; AID 504647; call rule not given here
* marks the source's active call; other numbers are inactive results; [ ] = another dose, or the depositor's remark. Unless noted, the call rests on the fitted dose curve.

Screening Cc1csc(NC(=O)c2ccc3ccccc3n2)n1 returned NS1 inh 2%, Tb PYK inh 4%, Sm TGR inh 8%, SARS PLP yeast 1%, LmPK inh -10% and RE007 growth inh -27%.
CCOC(=O)c1c(-c2ccc(Br)cc2)csc1NC(=O)c1ccc(C(C)(C)C)cc1 was read as Tb PYK inh -1% and Sm TGR inh -4%.
For COc1ccccc1N1CCN(C2CCCN(C(=O)c3cscn3)C2)CC1 (configuration not stated) the results were NS1 inh inconclusive, Tb PYK inh 1%, Sm TGR inh 1%, SARS PLP yeast -1%, LmPK inh 4%, RE007 growth inh -17% and Flu NS1 inh -13.
O=C(O)c1cccc([As]=[As]c2cccc(C(=O)O)c2)c1 (configuration not stated) was read as NS1 inh 2%.
`COc1ccc(N/C=C2\CCOC2=O)cc1` gave NS1 inh 2%, Tb PYK inh -2%, Sm TGR inh -11%, SARS PLP yeast 4%, LmPK inh -4% and RE007 growth inh 11%.
For Cc1ccc(NC(=S)N2CCN(Cc3ccccc3)CC2)c(C)c1 the results were NS1 inh inconclusive, Tb PYK inh -9%, Sm TGR inh -9%, SARS PLP yeast -8%, LmPK inh 3%, RE007 growth inh -12% and Flu NS1 inh -16.
Screening O=C(COc1ccc(Cl)cc1Cl)N1CCN(C(=O)c2ccco2)CC1 returned NS1 inh inconclusive, Tb PYK inh 8%, Sm TGR inh 6%, SARS PLP yeast 1%, LmPK inh -4%, RE007 growth inh 4% and Flu NS1 inh -4.
For CC(C)C[C@H](NC(=O)c1nc[nH]c1C(=O)NC(c1ccccc1)c1ccccc1)C(=O)OC(C)(C)C the results were NS1 inh 10µM*, Tb PYK inh 0%, Sm TGR inh 5%, SARS PLP yeast 0%, LmPK inh 1%, RE007 growth inh 10% and Flu NS1 inh 15.
`Cc1ccc(CCC(=O)NCc2ccccc2)o1` gave NS1 inh 5µM*, Tb PYK inh -5%, Sm TGR inh 35µM*, SARS PLP yeast -3%, LmPK inh 0%, RE007 growth inh -3% and Flu NS1 inh 1.
`O=C(C=Cc1ccccc1)c1ccc([N+](=O)[O-])cc1` gave Tb PYK inh -2% and RE007 growth inh -21%.
For Cc1ccc(C(=O)NC(=S)Nc2cccc(NC(=O)c3ccccc3Cl)c2)cc1[N+](=O)[O-] the results were NS1 inh 11µM*, Tb PYK inh -12%, Sm TGR inh -1%, SARS PLP yeast 10%, LmPK inh 3%, RE007 growth inh 32% and Flu NS1 inh inconclusive.
COc1ccc(OC)c(NC(=O)CN2CCCN(Cc3ccccc3Cl)S2(=O)=O)c1 was read as Tb PYK inh 8%[15.4 µM] and Sm TGR inh 6%.
`Cc1nn(C)c(C)c1S(=O)(=O)N(CC(=O)NCCc1ccc(Cl)cc1)c1ccc(C(C)C)cc1` gave Tb PYK inh 1% and Sm TGR inh 3%.
Cc1ccc(S(=O)(=O)N(C)C)cc1-n1c(SCC(=O)Nc2ccc(F)cc2)nc2ccccc2c1=O was read as NS1 inh 13µM*, Tb PYK inh 6%, Sm TGR inh inconclusive, SARS PLP yeast 2%, LmPK inh 9%, RE007 growth inh 1% and Flu NS1 inh 17.
CCn1c(=O)c2cc(C(=O)NCCCN3CCN(C)CC3)sc2c2ccccc21 was read as Tb PYK inh 6% and Sm TGR inh -15%.
For COc1cc(/C=C/C(=O)Nc2nnc(CC(C)C)s2)cc(OC)c1OC the results were NS1 inh inconclusive, Tb PYK inh -3%, Sm TGR inh -9%, SARS PLP yeast 7%, LmPK inh 3%, RE007 growth inh 11% and Flu NS1 inh -4.
For N=C(N)SCCSC(=N)N the results were NS1 inh 1%.
`Cc1c(Cl)cnc(NC(=O)COC(=O)c2cccc(S(=O)(=O)N3c4ccccc4CC3C)c2)c1Cl` (configuration not stated) gave NS1 inh 11µM*, Tb PYK inh -1%, Sm TGR inh -4%, SARS PLP yeast 9%, LmPK inh 2%, RE007 growth inh -6% and Flu NS1 inh -13.
For COc1cc(C(=S)N2CCCC2)cc(OC)c1O the results were NS1 inh 4µM*, Tb PYK inh -15%, Sm TGR inh 4%, SARS PLP yeast 15%, LmPK inh 9%, RE007 growth inh -4% and Flu NS1 inh 6.
For CC(C)(C)NC(=O)CN(C(=O)c1snc(C(=O)NC2CCCCC2)c1N)c1ccccc1F the results were NS1 inh 3.2µM*, Tb PYK inh -4%, Sm TGR inh 7%, SARS PLP yeast -4%, LmPK inh -3%, RE007 growth inh 7% and Flu NS1 inh -24.
`CN1c2ccccc2C(O)=C(C(=O)Nc2ccccc2)S1(=O)=O` gave NS1 inh -28%, Tb PYK inh -5%, Sm TGR inh 67%, SARS PLP yeast 2%, LmPK inh 0% and RE007 growth inh 17%.
Cc1ccc(-n2ncc(C(=O)Nc3ccc4c(c3)OCCO4)c2C2CCN(C(=O)OC(C)(C)C)CC2)cc1C was read as Tb PYK inh 0%[15.4 µM] and Sm TGR inh -1%.
Screening CN1CCCN(C)C1c1cc([N+](=O)[O-])ccc1O returned NS1 inh -48%.
Screening O=c1cc(O)c2sc3nc(-c4cccnc4)cc(C(F)(F)F)c3c2[nH]1 returned NS1 inh 10µM*, Tb PYK inh -14%, Sm TGR inh 0%, SARS PLP yeast 14%, LmPK inh 1%, RE007 growth inh -16% and Flu NS1 inh 18.
